Only a selection was taken, and hits are over-represented in it overall.
Cruzain Triton – blocks cruzain activity in presence of Triton detergent; 200,000 compounds, 0.43% hits; purified cruzain, Z-FR-AMC fluorescence, 0.01% Triton; Potency, µM, without a hit: max response, negative = inhibition, usual class: inhibitors; P25779;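 also: plate controls were neutral wells for no effect and buffer without enzyme for full effect; nearly all actives have a fitted effect of over 40% in size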
Target sequence (P25779 123-467 limits assumed): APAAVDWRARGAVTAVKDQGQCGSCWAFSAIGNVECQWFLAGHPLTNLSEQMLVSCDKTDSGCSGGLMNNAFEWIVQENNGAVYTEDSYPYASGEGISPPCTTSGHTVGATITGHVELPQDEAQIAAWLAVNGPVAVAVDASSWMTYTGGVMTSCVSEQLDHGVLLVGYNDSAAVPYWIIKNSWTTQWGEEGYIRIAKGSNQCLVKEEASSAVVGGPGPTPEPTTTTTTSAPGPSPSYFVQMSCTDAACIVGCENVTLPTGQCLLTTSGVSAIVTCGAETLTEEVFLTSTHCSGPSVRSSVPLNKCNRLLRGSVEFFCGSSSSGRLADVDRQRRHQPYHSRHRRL
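Sodium acetate buffer (100 mM, pH 5.5) containing 5 mM DTT and 0.01% Triton X-100 hosted 1.5 nM cruzain and test compound for 15 min at room temperature. Cleavage of 2 uM Z-FR-AMC was then tracked by fluorescence.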
Cruzain noTriton – cruzain (T. cruzi) inhibition without detergent | 200,000 compounds, 2.3% hits | purified cruzain, Z-FR-AMC fluorescence, no detergent | P25779 | AID 1476 | Potency, µM, inactives show max response, negative = inhibition, usual class: inhibitors;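 also: plate controls were enzyme without inhibitor for no effect and buffer without enzyme for full effect; nearly all actives have a fitted effect of over 40% in size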
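Purified cruzain at 1.5 nM, pre-incubated 15 min with compound at room temperature in 100 mM sodium acetate pH 5.5, 5 mM DTT, 0.00005% Triton X-100. Reaction started with 2 uM Z-FR-AMC; AMC fluorescence increase over 60 s gives rate.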
NS1 inh – blocks influenza NS1 protein function | 270,000 compounds, 0.4% hits | Potency, µM (series often up to 46.1 µM), without a hit: at the top dose activity, positive = more growth | AID 2326; calls by dose curve; also: actives are rising curves; nearly all actives have a fitted effect of over 50% in size
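In this qHTS, NS1 from influenza A is expressed in budding yeast, where it slows growth. Cells are switched from glucose to 2% galactose medium (pH 6.0, -URA), treated with compound, and growth recovery is read at OD600.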
* = called active by the depositor; u = inconclusive; x = no result given. Unless noted, calls follow the shape of the dose curve; as a rule, active = well fitted curve in the direction sought with a large enough effect; inconclusive = small, poorly fitted or top-dose-only effect, or another doubt; inactive = no such curve, though single readings can be large; an effect the other way counts as inactive or inconclusive. Potency is read from the fitted curve at half-maximal effect.

SMILES | Cruzain Triton | Cruzain noTriton | NS1 inh
COc1cccc(Nc2nc(-c3ccc4c(c3)OCCO4)cs2)c1 | -1% | 25µM* | 7%
COc1ccc(-c2cc(=O)oc3cc(OCC(=O)c4cccc([N+](=O)[O-])c4)ccc23)cc1 | -8% | 25µM* | u
COc1cc2c(cc1NC(=O)COC(=O)C(CCSC)NC(=O)c1ccccc1Cl)oc1ccccc12 (stereo not drawn) | u | 25µM* | -2%
COc1ccc(C2CC(=O)c3cc(-c4nc(-c5cccc([N+](=O)[O-])c5)cs4)c(=O)n(-c4ccc(F)cc4)c3C2)cc1 (stereo not drawn) | -3% | 1µM* | x
COc1ccc(OC)c(NS(=O)(=O)c2ccc(-c3cc(C)no3)s2)c1 | -5% | -18% | x
COc1ccc(NC(=O)/C(=C\c2ccc(OS(=O)(=O)c3ccc(C)cc3)cc2)NC(=O)c2ccccc2)cc1 | 3% | 7.9µM* | 29%
Cc1csc(SCC(=O)c2cc(C)n(Cc3cccs3)c2C)n1 | -3% | 7% | -37%
CCc1ccc(N2CSC3=C(C#N)C(c4cccs4)CC(=O)N3C2)cc1 (stereo not drawn) | -8% | u | -91%
CC(C)(C)c1ccc(OCC(=O)Nc2ccc(S(=O)(=O)Nc3ncccn3)cc2)cc1 | 1% | -2% | x
COc1ccccc1N1CCN(S(=O)(=O)c2cc(C(=O)Nc3ccc(Oc4ccccc4)cc3)ccc2F)CC1 | 0% | 7.9µM* | x
COc1cccc(C(=O)NCC(=O)OCC(=O)c2ccccc2)c1 | u | u | 12%
CCOC(=O)c1cc2c(=O)n3ccccc3nc2n(CCCOC)c1=NC(=O)c1ccncc1 | x | x | 6%
CC[C@@H]1C(c2ccc(F)cc2)=NN(c2ccc(Br)cc2)[C@H]1C(=O)N1CCOC1=O | -6% | u | x
Cc1ccc(Cl)cc1-n1c(=O)c2sc3ccccc3c2n(Cc2ccccc2)c1=O | -1% | 1% | x
CCOC(=O)c1c(C)n(S(=O)(=O)c2ccc(C)cc2)c2ccc(NS(=O)(=O)c3ccc(C)cc3)cc12 | -2% | 4µM* | x
Cc1ccc2[nH]c(O)c(N=NC(N)=S)c2c1 | x | x | 3%
O=C1NN(c2ccccc2)C(=O)/C1=C\c1cccc(OC(=O)c2cccs2)c1 | -16% | u | 0%
CC(NC(=O)c1ccc(F)cc1)c1nc2ccccc2n1Cc1ccccc1F (stereo not drawn) | 0% | 3% | -15%
CCOc1ccc(/C=N/NC(=S)Nc2c(C)cccc2C)cc1 | -7% | -1% | 1%
COc1ccc(CCNC(=O)c2ccc3c(c2)N(Cc2cccc(Cl)c2)C(=O)c2ccccc2S3=O)cc1OC (stereo not drawn) | -2% | -12% | x
CC(=O)[C@@H]1[C@@H]2C(=O)N(C3CCCCC3)C(=O)[C@@H]2C2c3ccccc3C=CN21 (stereo partly drawn) | 1% | -15% | u
CCCOc1ccc(-c2nc(SCC(=O)c3ccc(Cl)cc3)n[nH]2)cc1 | 1% | 10µM* | x
O=S(=O)(c1ccccc1)c1nc(-c2cccs2)oc1SCc1ccccc1F | -6% | 16% | x
COc1cccc(-c2nc(N3CCN(Cc4ccccc4)CC3)c3ccccc3n2)c1O | -12% | -4% | 2%
CN(C)c1ncc2nc(-c3ccc(F)cc3)c(=O)n(C)c2n1 | -2% | 0% | x
SMILES | Cruzain Triton | Cruzain noTriton | NS1 inh
COc1ccc(CC(N)C(=O)N[C@H]2[C@@H](O)[C@H](n3cnc4c(N(C)C)ncnc43)O[C@@H]2CO)cc1 (stereo partly drawn) | -2% | -2% | x
N#Cc1ccccc1-c1cncnc1NCc1cccnc1 | -3% | 1% | x
Cc1ccc(-c2nnn(CC(=O)N(c3ccccc3)C(C(=O)NC3CCCC3)c3ccncc3)n2)o1 (stereo not drawn) | x | x | 2%
O=C(Cn1c(=O)oc2cc(Cl)ccc21)Nc1cccc(C(F)(F)F)c1 | -6% | -1% | x
Cc1ccc(C2=NNC(c3ccc(Cl)cc3)=Nc3ccccc32)o1 | -6% | 13µM* | u
O=C(COc1ccc([N+](=O)[O-])cc1)NCCc1nc2ccccc2[nH]1 | x | x | 1%
Cc1ccc(-c2nnc(SCC(=O)NC3CCCC3)nc2-c2ccc(C)cc2)cc1 | u | 13µM* | x
COc1cc(NS(=O)(=O)c2ccc3c(c2)CCN3S(C)(=O)=O)cc(OC)c1 | -5% | 4% | x
CCOc1ccc(NC(=O)[C@H]2O[C@@H]3OC(C)(C)O[C@@H]3[C@H]3OC(C)(C)O[C@H]32)cc1 | -1% | 4% | x
COc1ccc(/C=C2/SC(=S)N(n3c(C)ccc3C)C2=O)cc1 | -5% | 25µM* | 10%
CCCCCCCCOC(=O)C(NC(=O)CCC(=O)Nc1ccc(S(N)(=O)=O)cc1)C(O)c1ccccc1 (stereo not drawn) | 3% | 7.9µM* | 2%
N[C@H](Cc1cc(I)c(Oc2ccc(O)c(I)c2)c(I)c1)C(=O)O | -8% | -14% | x
CC(=O)/C(=C\c1ccccc1)CC(=O)O | 0% | -5% | x
COc1ccc(NC(=O)CN2C(=O)C3(SCC(=O)N3c3ccccc3)c3ccccc32)cc1Cl (stereo not drawn) | -5% | 20µM* | x
Cc1cnc(CNc2nc(-c3ccc(C(=O)N(C)C)cc3)nc3ccccc23)cn1 | -2% | -3% | x
O=C(CSc1nnc(-c2ccc(Cl)cc2)c(-c2ccc(Cl)cc2)n1)NC1CCCC1 | -8% | -9% | x
Cc1ccc(OCCCCn2c(CCNC(=O)C(C)(C)C)nc3ccccc32)cc1 | -2% | u | x
Cn1c(C(=O)N2CCN(C(=O)c3ccco3)CC2)cc2c(=O)n3ccccc3nc21 | 25µM* | u | 1%
ClCc1ccccc1 | 7% | 9% | x
CCN(Cc1ccccc1)C(=O)C1CCN(S(=O)(=O)c2ccc3c(c2)CCCN3C(C)=O)CC1 | 0% | 21% | x
Cc1ccc(/C=C2\CCC3=C2OC(N)=C(C#N)C3c2ccc(C)cc2)cc1 (stereo not drawn) | -12% | 25µM* | 20%
CCOC(=O)c1c(NC(=O)c2ccccc2N(C)S(=O)(=O)c2ccccc2)sc2c1CCCC2 | -2% | 20µM* | u
COc1ccc(C2CC(c3ccccc3)=NN2C(=O)COC(=O)c2cccc(S(=O)(=O)N(C)C)c2)cc1 (stereo not drawn) | 4% | u | 3%
O=C(/C=C/c1ccco1)NC(=S)Nc1nc(-c2ccc3ccccc3c2)cs1 | 2% | 4µM* | 18%
Cc1ccc(CN(Cc2ccco2)c2cnc(S(C)(=O)=O)nc2C(=O)Nc2ccc(Br)cc2)o1 | -3% | -6% | x
SMILES | Cruzain Triton | Cruzain noTriton | NS1 inh
COc1cc([C@@H]2c3cc4c(cc3[C@@H](O[C@@H]3O[C@H]5CO[C@@H](C)O[C@@H]5[C@@H](O)[C@H]3O)[C@@H]3COC(=O)[C@@H]23)OCO4)cc(OC)c1O | 0% | -4% | x
O=C(O)C(S)[C@@H](S)C(=O)O (stereo partly drawn) | -15% | -11% | x
COc1ccc(CNC(=O)c2cc(Nc3ccccc3C)nc3ccccc23)cc1 | -12% | 25µM* | x
Cc1cccc(NC(=O)CN2C(=O)COc3ccc(S(=O)(=O)Nc4ccccc4)cc32)c1C | 3% | u | x
Cc1nc(NC(=O)c2ccccc2)sc1-c1csc(NCc2ccccc2)n1 | 4% | u | u
CCNC(=S)N/N=C/c1ccc(OCCOc2ccccc2C)cc1 | 2% | 16µM* | 11%
O=C1c2ccccc2C(=O)N1c1ccc(-c2nc3ccccc3o2)cc1 | 4% | 5% | 2%
CCOC(=O)c1c(NC(=O)c2ccccc2Cl)sc2c1CCCC2 | -1% | -14% | x
COC(=O)c1nnc(SC)nc1C(=O)OC | 1% | 3% | x
CC[C@@H]1C(c2cccc(C)c2)=NN(c2ccccc2)[C@H]1C(=O)N1CCOC1=O | 1% | 3% | x
CC(C)c1cccc(C(C)C)c1NC(=O)c1ccc(OCC(=O)NCc2ccccc2)cc1 | 0% | 7.9µM* | 25%
C=CCn1c(=N)c(C#N)cc2c(=O)n3ccccc3nc21 | 28µM* | u | -2%
CCC1=C2CC[C@H]3C(=O)N(CC)C(=O)[C@H]3[C@H]2[C@@]2(C)C(=O)N(CC(=O)OC)C(=O)N2C1=O | 1% | 2% | x
Clc1ccccc1-c1nnc2sc(-c3ccc(Br)o3)nn12 | -5% | -13% | -10%
